Measurements as given in PubChem BioAssay (Tox21).
Results filed as inconclusive are left out. Activity calls are given as the source filed them. Unless noted, calls follow the shape of the dose curve; as a rule, active = well fitted curve in the direction sought with a large enough effect in the repeat runs; inconclusive = weak or mixed curves; inactive = no such curve, though single readings can be large; an effect the other way counts as inactive or inconclusive.

Assays:
[1] = target: Thyrotropin receptor (Homo sapiens) (UniProt P16473); assay: qHTS assay to identify small molecule agonists of the thyroid stimulating hormone receptor (TSHR) signaling pathway (AID 1224843; calls by dose curve; also: nearly all actives have a fitted effect of over 45% in size); conditions: TSHR-HEK293 cells, cAMP HTRF, agonist mode, 30 min; series mostly up to 92.4 µM
Sequence of Thyrotropin receptor (Homo sapiens) (P16473 whole entry, looked up): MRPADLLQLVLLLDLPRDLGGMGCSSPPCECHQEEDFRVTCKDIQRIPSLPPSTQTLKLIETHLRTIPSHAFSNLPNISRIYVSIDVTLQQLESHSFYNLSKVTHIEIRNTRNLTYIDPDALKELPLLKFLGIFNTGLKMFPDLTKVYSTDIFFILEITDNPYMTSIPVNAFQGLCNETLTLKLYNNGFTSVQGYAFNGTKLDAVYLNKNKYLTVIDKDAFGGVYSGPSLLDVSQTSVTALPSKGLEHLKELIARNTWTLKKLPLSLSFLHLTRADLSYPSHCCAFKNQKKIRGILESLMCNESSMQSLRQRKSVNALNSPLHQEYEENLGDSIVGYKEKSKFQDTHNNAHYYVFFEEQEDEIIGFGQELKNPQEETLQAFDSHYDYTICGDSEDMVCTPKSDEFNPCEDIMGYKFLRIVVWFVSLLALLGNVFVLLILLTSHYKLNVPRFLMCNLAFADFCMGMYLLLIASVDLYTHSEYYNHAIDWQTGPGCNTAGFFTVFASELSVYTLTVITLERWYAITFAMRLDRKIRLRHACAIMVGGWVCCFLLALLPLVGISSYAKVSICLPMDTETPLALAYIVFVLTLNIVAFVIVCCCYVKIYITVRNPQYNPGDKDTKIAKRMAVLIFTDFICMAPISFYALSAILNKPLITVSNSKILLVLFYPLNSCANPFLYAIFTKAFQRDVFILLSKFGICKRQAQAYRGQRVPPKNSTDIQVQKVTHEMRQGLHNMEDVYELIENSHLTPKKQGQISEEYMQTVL
Procedure, shortened: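 Steps: seed 800 TSHR-HEK293 cells per well; add test compound and hold 30 min at ambient temperature; dispense cAMP-d2 then anti-cAMP cryptate; incubate 1 h at ambient; measure fluorescence intensity.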

[2] = qHTS assay to identify small molecule agonists of the hypoxia (HIF-1) signaling pathway - cell viability counter screen (AID 1224844; calls by dose curve; also: nearly all actives have a fitted effect of over 50% in size); conditions: HRE-bla ME-180 viability, CellTiter-Glo luminescence, 17 h; series mostly up to 76.8 µM
Procedure, shortened: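 HRE-bla ME-180 cells in medium with 0.5% dialyzed FBS were preincubated 5 hrs at 37C, exposed to compounds for 17 hrs, then viability was read as CellTiter-Glo luminescence after 30 min at room temperature, in the reporter wells.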

[3] = qHTS assay to identify small molecule agonists of H2AX (AID 1224845; active = well fitted activation curve with a large enough effect in the signal ratio in the repeat runs, not every such curve was filed as active; the % refers to the signal ratio); conditions: CHO-K1 phospho-H2AX Ser139 HTRF, 3 h; series mostly up to 154 µM
Procedure, shortened: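 Wild-type CHO-K1 cells, plated overnight, exposed 3hr at 37C to 15 concentrations (0.76% DMSO final). Lysed, then HTRF anti-pH2AX (S139) cryptate and anti-H2AX-d2 antibodies, 24 hr room temperature; 665/620 nm emission read.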

[4] = qHTS assay to identify small molecule agonists of H2AX - cell viability counter screen (AID 1224847; calls by dose curve; also: top concentration of the series differs between compounds; nearly all actives have a fitted effect of over 30% in size); conditions: CHO-K1 viability, CellTiter-Glo luminescence, 3 h; series mostly up to 154 µM
Procedure, shortened: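 Wild-type CHO-K1 cells (10% FBS medium) were plated overnight at 37C, exposed to compounds at 15 concentrations for 3 hr at 37C (0.76% DMSO final), and viability was read as CellTiter-Glo luminescence after 30 min at room temperature.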

[5] = qHTS assay to identify small molecule antagonists of the estrogen related receptor (ERR) signaling pathway from Tox21 library (AID 1224848); conditions: ERR reporter cell line, luciferase antagonist mode, 18 h; series mostly up to 92.4 µM; also: nearly all actives have a fitted effect of over 50% in size
Procedure, shortened: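 Luminescent reporter read-out (ONE-Glo) from NTP's ERR cell line after 18 h treatment at 37 C with DMSO-dissolved Tox21 compounds; cells pre-plated 6 h beforehand at 2,000 per well.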

[6] = qHTS assay to identify small molecule agonists of the estrogen related receptor (ERR) signaling pathway from Tox21 library (AID 1224849; calls by dose curve; also: nearly all actives have a fitted effect of over 15% in size); conditions: ERR reporter cell line, ONE-Glo luciferase, 18 h; at 92.4 µM (top of the series) unless noted
Procedure, shortened: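 ERR reporter cell line (NTP) seeded, rested 6 h at 37 C/5% CO2, then pinned with Tox21 compounds in DMSO. After 18 h at 37 C, ONE-Glo luciferase luminescence was read following 30 min at room temperature.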

[7] = qHTS RealTime-Glo MT Cell Viability Assay in HepG2 cells - 24 hour (AID 1224867); conditions: RealTime-Glo luminescence; series mostly up to 76.8 µM; also: nearly all actives have a fitted effect of over 50% in size
Procedure, shortened: (§1)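 HepG2 cells (600/well) were dispensed with RealTime-Glo reagents, incubated 5 h at 37 °C, then treated with compounds in DMSO for up to 40 h. Nonlytic NanoLuc luminescence reflecting viable cells was read at each stated time point.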

[8] = qHTS RealTime-Glo MT Cell Viability Assay in HEK293 cells - 32 hour (AID 1224868); conditions: RealTime-Glo luminescence; series mostly up to 76.8 µM; also: top concentration of the series differs between compounds; nearly all actives have a fitted effect of over 50% in size
Procedure, shortened: (§2)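 HEK293 cells seeded with NanoLuc/prosubstrate reagent, rested 5 h at 37 C, then dosed and kept at 37 C up to 40 h. Nonlytic real-time luminescence from viable cells read at 0, 8, 16, 24, 32 and 40 h.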

[9] = A CellTox Green Cytotoxicity Assay to monitor cytotoxicity in HEK293 cells - 0 hour (AID 1224869); conditions: CellTox Green fluorescence; series mostly up to 76.8 µM; also: nearly all actives have a fitted effect of over 50% in size
Procedure, shortened: (§3)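 HEK293 cells premixed with CellTox Green dye were seeded at 600 cells/well and left 5 h at 37 C/5% CO2 before pin transfer of 23 nL compound in DMSO. Fluorescence from dye bound to dead-cell DNA was read during 40 h treatment.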

[10] = qHTS RealTime-Glo MT Cell Viability Assay in HepG2 cells - 40 hour (AID 1224870); conditions: RealTime-Glo luminescence; series mostly up to 76.8 µM; also: nearly all actives have a fitted effect of over 50% in size
Procedure, shortened: (§4)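 HepG2 cells (600/well) mixed with RealTime-Glo MT reagent, settled 5 h at 37 C/5% CO2 before compound addition. Nonlytic NanoLuc luminescence from viable-cell prosubstrate reduction read repeatedly during 40 h treatment at 37 C.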

[11] = A CellTox Green Cytotoxicity Assay to monitor cytotoxicity in HEK293 cells - 40 hour (AID 1224871); conditions: CellTox Green fluorescence; series mostly up to 76.8 µM; also: nearly all actives have a fitted effect of over 45% in size
Procedure, shortened: as §3

[12] = qHTS RealTime-Glo MT Cell Viability Assay in HEK293 cells - 16 hour (AID 1224872); conditions: RealTime-Glo luminescence; series mostly up to 76.8 µM
Procedure, shortened: as §2

[13] = qHTS RealTime-Glo MT Cell Viability Assay in HepG2 cells - 8 hour (AID 1224873); conditions: RealTime-Glo luminescence; series mostly up to 76.8 µM; also: nearly all actives have a fitted effect of over 55% in size
Procedure, shortened: as §4

[14] = qHTS RealTime-Glo MT Cell Viability Assay in HEK293 cells - 40 hour (AID 1224874); conditions: RealTime-Glo luminescence; max response: stronger effect = lower value; also: nearly all actives have a fitted effect of over 50% in size
Procedure, shortened: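 HEK293 cells mixed with RealTime-Glo reagents (NanoLuc plus cell-permeant prosubstrate) at 600 cells/well, preincubated 5 h at 37 C/5% CO2, then given 23 nL compound in DMSO. Nonlytic luminescence from viable cells was read at 0, 8, 16, 24, 32 and 40 h.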

[15] = A CellTox Green Cytotoxicity Assay to monitor cytotoxicity in HEK293 cells - 24 hour (AID 1224875); conditions: CellTox Green fluorescence; series mostly up to 76.8 µM; also: nearly all actives have a fitted effect of over 45% in size
Procedure, shortened: as §3

[16] = A CellTox Green Cytotoxicity Assay to monitor cytotoxicity in HepG2 cells - 16 hour (AID 1224876); conditions: CellTox Green fluorescence; series mostly up to 76.8 µM; also: nearly all actives have a fitted effect of over 45% in size
Procedure, shortened: (§5)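 HepG2 cells were seeded together with the CellTox Green dye at 600 cells/well, left 5 h at 37 C/5% CO2, then given compounds in DMSO. Fluorescence from dye bound to dead-cell DNA was read repeatedly over 40 h of treatment at 37 C.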

[17] = qHTS RealTime-Glo MT Cell Viability Assay in HepG2 cells - 32 hour (AID 1224877); conditions: RealTime-Glo luminescence; series mostly up to 76.8 µM; also: nearly all actives have a fitted effect of over 55% in size
Procedure, shortened: as §1

[18] = A CellTox Green Cytotoxicity Assay to monitor cytotoxicity in HepG2 cells - 24 hour (AID 1224878); conditions: CellTox Green fluorescence; series mostly up to 76.8 µM; also: nearly all actives have a fitted effect of over 45% in size
Procedure, shortened: as §5

[19] = A CellTox Green Cytotoxicity Assay to monitor cytotoxicity in HepG2 cells - 40 hour (AID 1224879); conditions: CellTox Green fluorescence; series mostly up to 76.8 µM; also: nearly all actives have a fitted effect of over 40% in size
Procedure, shortened: as §5

[20] = qHTS assay to identify small molecule agonists of the hypoxia (HIF-1) signaling pathway (AID 1224846; active = well fitted activation curve with a large enough effect in the signal ratio in the repeat runs, not every such curve was filed as active; the % refers to the signal ratio); conditions: HRE-bla ME-180 cells, beta-lactamase ratio, 17 h; series mostly up to 76.8 µM
Procedure, shortened: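 HRE-bla ME-180 cells (beta-lactamase reporter under hypoxia response element) were plated at 2,000 cells/well in medium with 0.5% dialyzed FBS, rested 5 hrs, then given compounds in DMSO for 17 hrs at 37C, 5% CO2. Reporter induction was read with CCF4-AM FRET substrate.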
% is scaled to controls: 0 for no effect and ±100 for the full control effect.

[Cl][Nd]([Cl])[Cl]
inactive: Potency [1] | Potency [2] | Potency [3] | Potency [4] | Potency [5] | activity change, positive = activation [6] -6.02% | Potency [7] | Potency [8] | Potency [9] | Potency [10] | Potency [11] | Potency [12] | Potency [13] | max response [14] 2.18% | Potency [15] | Potency [16] | Potency [17] | Potency [18] | Potency [19]

COc1ccc(-c2cc(=S)ss2)cc1
inactive: Potency [1] | Potency [2] | Potency [3] | Potency [4] | Potency [7] | Potency [9] | Potency [10] | Potency [11] | Potency [12] | Potency [13] | Potency [15] | Potency [16] | Potency [17] | Potency [18] | Potency [19]

CCCCCCC(O)CCCCCCCCCCC(=O)OC (stereo unspecified)
inactive: Potency [1] | Potency [2] | outcome [20] | Potency [4] | Potency [7] | Potency [8] | Potency [9] | Potency [10] | Potency [11] | Potency [12] | Potency [13] | max response [14] -16.2% | Potency [15] | Potency [16] | Potency [17] | Potency [18] | Potency [19]

CC(CCc1ccc(O)cc1)NCCc1ccc(O)c(O)c1 (stereo unspecified)
inactive: Potency [1] | Potency [2] | outcome [20] | Potency [4] | Potency [5] | activity change, positive = activation [6] -12.3% [at 42.5 µM] | Potency [7] | Potency [8] | Potency [9] | Potency [10] | Potency [11] | Potency [12] | Potency [13] | max response [14] -18.1% | Potency [16] | Potency [17] | Potency [18] | Potency [19]

O=C1NC(=O)c2cccc3cccc1c23
inactive: Potency [1] | Potency [2] | outcome [20] | Potency [4] | Potency [7] | Potency [8] | Potency [9] | Potency [10] | Potency [11] | Potency [12] | Potency [13] | max response [14] -4.43% | Potency [15] | Potency [16] | Potency [17] | Potency [19]

CCCCCCCCCCCCCCCCCC(=O)OCC(CC)CCCC (stereo unspecified)
inactive: Potency [1] | Potency [2] | outcome [20] | Potency [4] | Potency [7] | Potency [8] | Potency [9] | Potency [10] | Potency [11] | Potency [12] | Potency [13] | max response [14] 2.92% | Potency [16] | Potency [17] | Potency [18] | Potency [19]
